PMC4336329 (PLoS ONE, 2015)
The whole screen tested about 310,000 compounds, of which about 14,000 (4.5%) showed an effect of 50% or more. The effect is printed as a negative number. Many of the other results were omitted from the sample, so strong results are more common in it than they were.

target: human ether-à-go-go-related gene (hERG) potassium channel (human, UniProt Q12809); test: primary screen, population patch clamp on CHO cells stably expressing hERG; higher = less effect of the substance
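Note: peak tail current of the secondary pulse compared with the same well before compound.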

human ether-à-go-go-related gene (hERG) potassium channel, sequence (Q12809 whole entry, looked up): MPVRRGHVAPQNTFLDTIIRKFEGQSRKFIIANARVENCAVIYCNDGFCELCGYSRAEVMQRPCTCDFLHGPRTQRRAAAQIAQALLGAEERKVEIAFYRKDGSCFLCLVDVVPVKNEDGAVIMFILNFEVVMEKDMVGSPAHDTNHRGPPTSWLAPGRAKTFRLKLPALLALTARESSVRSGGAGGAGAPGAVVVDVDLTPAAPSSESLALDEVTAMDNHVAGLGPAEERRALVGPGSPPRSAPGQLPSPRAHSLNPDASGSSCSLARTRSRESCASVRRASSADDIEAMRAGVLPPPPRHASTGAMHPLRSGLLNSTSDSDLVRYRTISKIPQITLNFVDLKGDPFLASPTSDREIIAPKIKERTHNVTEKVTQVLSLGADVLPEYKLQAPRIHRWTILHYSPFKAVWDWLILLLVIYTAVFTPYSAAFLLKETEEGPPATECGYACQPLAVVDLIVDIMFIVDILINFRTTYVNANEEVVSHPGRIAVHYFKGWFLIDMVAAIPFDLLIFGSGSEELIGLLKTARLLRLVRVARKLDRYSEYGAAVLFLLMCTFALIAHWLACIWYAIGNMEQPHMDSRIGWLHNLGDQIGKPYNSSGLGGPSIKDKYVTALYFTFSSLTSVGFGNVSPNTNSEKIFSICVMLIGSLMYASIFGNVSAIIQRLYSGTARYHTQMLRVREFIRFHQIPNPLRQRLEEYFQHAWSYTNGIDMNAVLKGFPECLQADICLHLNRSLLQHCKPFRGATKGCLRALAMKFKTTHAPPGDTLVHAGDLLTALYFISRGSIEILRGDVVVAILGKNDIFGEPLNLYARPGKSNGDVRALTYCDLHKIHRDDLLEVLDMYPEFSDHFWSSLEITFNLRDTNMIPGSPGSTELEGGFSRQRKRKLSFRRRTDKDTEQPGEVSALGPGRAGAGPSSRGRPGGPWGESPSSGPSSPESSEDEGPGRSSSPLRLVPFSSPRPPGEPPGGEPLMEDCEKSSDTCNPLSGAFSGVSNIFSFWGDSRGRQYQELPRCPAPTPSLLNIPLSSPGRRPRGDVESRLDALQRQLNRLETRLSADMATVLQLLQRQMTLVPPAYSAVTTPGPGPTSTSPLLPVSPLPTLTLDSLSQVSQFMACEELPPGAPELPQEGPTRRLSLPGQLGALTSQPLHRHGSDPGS

Structure (SMILES) | hERG current change (%, negative = inhibition) at 10uM
COc1ccc(NC(=O)NCCN2CCN(c3cccc(Cl)c3)CC2)cc1 | -31.6%
COC(=O)C1CCN(CC(=O)Nc2cc(Cl)ccc2OC)CC1 | -19%
CCCc1cc(=O)oc2cc(C)cc(OC(C)C(=O)NCCCn3ccnc3)c12 (centres unmarked) | -65.3%
Cc1ccc(Cn2c(CN(C)Cc3ccccc3)nc3c2c(=O)n(C)c(=O)n3C)cc1 | -21.5%
N#CC1=C2SCN(Cc3ccccc3)CN2C(=O)CC1c1cccs1 (centres unmarked) | 6.44%
CCOC(=O)C1(Cc2ccccc2)CCN(CC2CC=CCC2)CC1 (centres unmarked) | -54.9%
CCOC(=O)/C(C#N)=C/N1CCOCC1 | -1.97%
COc1ccc(C(=O)C2CCN(C(=S)Nc3ccc(F)cc3)CC2)cc1 | -46.9%
CN(C(=O)/C=C/c1ccccc1)C1CCCCC1 | 1.32%
O=C(CCc1nnc(CCCCc2ccccc2)o1)NCCN1CCCCC1=O | 18.2%
Cc1cc2nnc(SCC(=O)NCc3cccs3)n2c(N)n1 | -8.37%
CCOC(=O)CN(C(=O)CN1CCC(n2nnc3cc(C)ccc32)CC1)c1ccccc1 | -53.8%
Cc1ccc(C(=O)Nc2nc3ccccc3s2)s1 | 8.75%
O=C(NCc1ccccc1)c1ccc(CN2CCC(Cc3ccccc3)CC2)cc1 | -70.3%
O=C(C1COc2ccccc2O1)N1CCN(c2ccc(F)cc2)CC1 (centres unmarked) | -40.7%
CC(=O)N1CCN(c2ccc(Nc3nc(C)nc4c3oc3ccccc34)cc2)CC1.Cl | -51.3%
CCOC(=O)Cn1c(=O)n(CC(=O)OCC)c2ccccc21 | 12.3%
O=C(Cn1c(=O)oc2cc(S(=O)(=O)NCc3ccccc3)ccc21)N1CCCC1 | 15.2%
O=C(c1cc(-c2ccccc2)nc2ccccc12)N1CCOCC1 | 27.6%
CCc1cc(=O)oc2cc(OC(C)C(=O)NCc3ccccn3)ccc12 (centres unmarked) | 14.4%
Cc1nc(-c2ccc(NC(=O)Cc3ccccc3)cc2)cs1 | 21.1%
COCCn1c(SCC(=O)N2CCCc3ccccc32)nc2cccnc21 | -16.5%
CC(=O)OCCCCCCCCCCC[N+]1(C)CCCCC1.[I-] | -7.49%
COc1ccc(Nc2ncnc3c2cnn3Cc2ccccc2)cc1 | -18.1%
Cn1cnnc1SCC(=O)NC1CCCN(Cc2ccc(Cl)cc2)C1 (centres unmarked) | -0.412%
CCCN1Cc2cccc(C(=O)NC(CC(=O)OCC)c3ccc(C)cc3)c2C1=O (centres unmarked) | -81.7%
